Screens (PubChem)
Tb PYK inh – qHTS of Trypanosoma Brucei Inhibitors | pyruvate kinase (Trypanosoma brucei), Q57TT1 | TbPYK enzyme, Kinase-Glo Plus ATP luminescence, 45 min | actives 0.12% (n = 410,000) | AID 624173, 2012 | Potency, µM (titrated, usually from 76.8 µM), for inactives: top-dose activity, negative = inhibition, hits mostly inhibitors; also: potency is read from the fitted curve at half-maximal effect; % is scaled to controls: 0 for no effect and ±100 for the full control effect; nearly all actives have a fitted effect of over 50% in size
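ADP (130 uM final) triggers the TbPYK reaction after compound addition; incubation is 45 min at room temperature. Kinase-Glo Plus is then added and luminescence imaged. Normalized data are fitted to concentration-effect curves.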
RE007 growth inh – qHTS Assay for Inhibitors of the HIV-1 protein Vpr; S. pombe RE007 Vpr strain, BacTiter-Glo ATP luminescence, 24 h; Potency, µM (series often up to 92.2 µM), inactives show at the top dose activity change, negative = less growth, actives largely listed as inhibitors; actives 0.21% (n = 360,000); AID 651644, 2012; active = well fitted falling curve with a large enough effect; inconclusive = small, poorly fitted or top-dose-only effect; inactive = no such curve, though single readings can be large or run the other way; also: potency is read from the fitted curve at half-maximal effect; % is scaled to controls: 0 for no effect and ±100 for the full control effect; nearly all actives have a fitted effect of over 50% in size
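Fission yeast strain RE007, carrying one chromosomally integrated HIV-1 vpr copy, was seeded at OD 0.01 in PMG+AL medium with 23 nL pinned compound. After 24 h at 30 °C and 99% humidity, viability was read by BacTiter-Glo luminescence.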
Cycloheximide cs – Cycloheximide Counterscreen for Small Molecule Inhibitors of Shiga Toxin; cell reporter, cycloheximide protein synthesis inhibition counterscreen; max response, %; actives 12% (n = 300,000); in the data active = max response mostly above about 13%, no sharp cut-off; inactive = mostly below about 14%; also: read at 38.3 µM for the half of the compounds with a filed dose; 0% is about no effect
LmPK inhibitor – qHTS Assay for Inhibitors of Leishmania Mexicana Pyruvate Kinase (LmPK); Q27686; purified LmPK, Kinase-Glo ATP luminescence, 1 h; actives 0.37% (n = 290,000); Potency, µM (doses to about 57.5 µM), without a hit: top-dose activity change, negative = inhibition, hits mostly inhibitors; also: potency is read from the fitted curve at half-maximal effect; % is scaled to controls: 0 for no effect and ±100 for the full control effect
Target sequence (Q27686 whole entry, looked up): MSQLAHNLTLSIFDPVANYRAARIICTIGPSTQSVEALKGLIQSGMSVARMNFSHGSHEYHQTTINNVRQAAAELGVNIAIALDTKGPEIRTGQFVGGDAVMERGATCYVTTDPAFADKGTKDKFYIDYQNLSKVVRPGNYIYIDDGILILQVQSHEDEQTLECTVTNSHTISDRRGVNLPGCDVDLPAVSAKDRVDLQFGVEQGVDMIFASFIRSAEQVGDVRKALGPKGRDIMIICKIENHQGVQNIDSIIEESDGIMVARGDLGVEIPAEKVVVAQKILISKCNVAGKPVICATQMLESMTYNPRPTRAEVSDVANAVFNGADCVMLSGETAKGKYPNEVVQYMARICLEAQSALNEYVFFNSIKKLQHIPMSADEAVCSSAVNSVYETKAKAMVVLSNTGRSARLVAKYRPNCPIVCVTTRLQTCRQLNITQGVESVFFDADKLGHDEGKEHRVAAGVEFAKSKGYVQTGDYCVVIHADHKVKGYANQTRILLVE
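Purified LmPK (0.1 nM) converted ADP (0.1 mM) to ATP with PEP (0.5 mM) in imidazole buffer pH 7.2 with KCl and MgCl2, 1 h at room temperature. ATP was read by Kinase-Glo luminescence; data normalized to uninhibited and no-enzyme controls.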
Giardia FBPA inh-1 – qHTS Assay for Inhibitors of Fructose-1,6-bisphosphate Aldolase from Giardia Lamblia. AID 2451, 2010. purified Giardia FBPA. Potency, µM (titrated, usually from 59.6 µM), without a hit: top-dose activity, negative = inhibition, most hits filed as inhibitors. A8B2U2. actives 0.71% (n = 290,000); also: potency is read from the fitted curve at half-maximal effect; % is scaled to controls: 0 for no effect and ±100 for the full control effect; nearly all actives have a fitted effect of over 55% in size
Target sequence (A8B2U2 whole entry, looked up): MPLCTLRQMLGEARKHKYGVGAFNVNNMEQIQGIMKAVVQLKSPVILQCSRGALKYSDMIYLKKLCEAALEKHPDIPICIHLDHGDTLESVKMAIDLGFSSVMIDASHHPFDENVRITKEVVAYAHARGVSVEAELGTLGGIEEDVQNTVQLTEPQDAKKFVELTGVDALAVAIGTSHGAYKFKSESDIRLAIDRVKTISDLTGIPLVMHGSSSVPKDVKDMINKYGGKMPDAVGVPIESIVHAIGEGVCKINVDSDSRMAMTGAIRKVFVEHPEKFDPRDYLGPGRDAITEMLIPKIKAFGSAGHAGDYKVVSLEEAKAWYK
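Giardia FBPA (40 nM reagent) was preincubated 10 min at RT with compound (up to 57.5 uM final), then substrate plus GAPDH/TPI/NAD/arsenate coupling system with diaphorase/resazurin was added; resorufin fluorescence (525/598 nm) was read after 20 min.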
Shiga toxin inh – A qHTS for Small Molecule Inhibitors of Shiga Toxin; Vero cells, Shiga toxin protein synthesis inhibition reporter; inhibition, % at 38.7 µM; actives 9.2% (n = 290,000); in the data active = inhibition mostly above about 28%, no sharp cut-off; inactive = mostly below about 43%; also: 0% is about no effect
Giardia growth – qHTS Assay for Inhibitors of Fructose-1,6-bisphosphate Aldolase from Giardia Lamblia: Giardia lamblia growth inhibition; shares compounds with Giardia FBPA inh-1; Giardia lamblia trophozoite growth inhibition; Potency, µM (top dose mostly 57.5 µM), inactives show at the top dose activity change, negative = inhibition, usual class: inhibitors; actives 5% (n = 1,500); AID 2785, 2010;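 also: potency is read from the fitted curve at half-maximal effect; trophozoites exposed to compound for 48 h at 37 °C; % is scaled to controls: 0 for no effect and ±100 for the full control effect; nearly all actives have a fitted effect of over 70% in size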
Mammal cell tox – qHTS Assay for Inhibitors of Fructose-1,6-bisphosphate Aldolase from Giardia Lamblia: Mammalian cellular toxicity; shares compounds with Giardia FBPA inh-1; mammalian cell viability counter-screen, qHTS; Potency, µM (series often up to 57.5 µM), inactives show top-dose viability change, negative = toxicity, most hits filed as inhibitors; actives 4% (n = 1,500);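 also: Chinese hamster ovary cells used as mammalian cytotoxicity surrogate; viability measured as cellular ATP by luminescence; potency is read from the fitted curve at half-maximal effect; compound exposure lasted 48 h before reading; % is scaled to controls: 0 for no effect and ±100 for the full control effect; nearly all actives have a fitted effect of over 60% in size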
Giardia FBPA inh-2 – qHTS Assay for Inhibitors of Fructose-1,6-bisphosphate Aldolase from Giardia Lamblia: Primary screen confirmation. shares compounds with Giardia FBPA inh-1. purified Giardia aldolase enzyme activity, qHTS. Potency, µM (titrated, usually from 57.5 µM), for the others: top-dose activity change, negative = inhibition, hits mostly inhibitors. actives 5% (n = 1,500). AID 2787, 2010; also: potency is read from the fitted curve at half-maximal effect; % is scaled to controls: 0 for no effect and ±100 for the full control effect; nearly all actives have a fitted effect of over 45% in size
Rabbit aldolase – qHTS Assay for Inhibitors of Fructose-1,6-bisphosphate Aldolase from Giardia Lamblia: Rabbit FBPA Selectivity. shares compounds with Giardia FBPA inh-1. Rabbit muscle FBPA enzyme inhibition, selectivity counter-screen. Potency, µM (series often up to 57.5 µM), without a hit: top-dose activity, negative = inhibition, most hits filed as inhibitors. actives 4% (n = 1,500); also: potency is read from the fitted curve at half-maximal effect; % is scaled to controls: 0 for no effect and ±100 for the full control effect; nearly all actives have a fitted effect of over 60% in size
GAPDH counter – qHTS Assay for Inhibitors of Fructose-1,6-bisphosphate Aldolase from Giardia Lamblia: Coupling assay counterscreen confirmation | shares compounds with Giardia FBPA inh-1 | GAPDH coupling enzyme counterscreen, biochemical, qHTS | Potency, µM (doses to about 57.5 µM), for inactives: top-dose activity change, negative = inhibition, hits mostly inhibitors | actives 6% (n = 1,500) | AID 2795, 2010; also: potency is read from the fitted curve at half-maximal effect; % is scaled to controls: 0 for no effect and ±100 for the full control effect; nearly all actives have a fitted effect of over 55% in size
* = called active by the depositor; [ ] = dose if it differs, or a comment. The full list was thinned out, with hits kept by preference. Unless noted, calls follow the shape of the dose curve; as a rule, active = well fitted curve in the direction sought with a large enough effect; inconclusive = small, poorly fitted or top-dose-only effect, or another doubt; inactive = no such curve, though single readings can be large; an effect the other way counts as inactive or inconclusive.

Screening COc1cc(C(=O)O)ccc1O returned Tb PYK inh 5%, RE007 growth inh -4%, Cycloheximide cs -4, LmPK inhibitor -4%, Giardia FBPA inh-1 0% and Shiga toxin inh -14.
Screening COc1ccc(NC2CC(=O)N(C(C)C)C2=O)cc1 (stereo not given) returned Tb PYK inh -10%, RE007 growth inh -10%, Cycloheximide cs 8, LmPK inhibitor -3%, Giardia FBPA inh-1 inconclusive and Shiga toxin inh 23.
O=C(O)c1cccc(NC(=O)c2cc3cc(Br)cc(Br)c3oc2=O)c1 was read as Tb PYK inh -8%.
O=C1c2ccccc2C(Nc2ccc(F)c(Cl)c2)N1c1ccccn1 (stereo not given) was read as Tb PYK inh -4%, RE007 growth inh -1%, Cycloheximide cs -11, LmPK inhibitor 0%, Giardia FBPA inh-1 0% and Shiga toxin inh -14.
Screening CCc1nnc(NC(=O)CSc2nc3c([nH]c4ccccc43)c(=O)n2-c2ccc(F)cc2)s1 returned Tb PYK inh -1%.
`C=CCC(NCc1ccccc1)c1ccc(OC)cc1` (stereo not given) gave Tb PYK inh -18%, RE007 growth inh -10%, Cycloheximide cs -2, LmPK inhibitor -1%, Giardia FBPA inh-1 14µM*, Shiga toxin inh -8, Giardia growth 19%, Mammal cell tox 4%, Giardia FBPA inh-2 3%, Rabbit aldolase 8% and GAPDH counter 8%.
O=C(CN1CCN(S(=O)(=O)c2ccc(F)cc2)CC1)c1ccc(O)c(O)c1 was read as Tb PYK inh -29%, RE007 growth inh -5%, Cycloheximide cs 11, LmPK inhibitor 8%, Giardia FBPA inh-1 20µM*, Shiga toxin inh -3, Giardia growth -6%, Mammal cell tox -13%, Giardia FBPA inh-2 -29%, Rabbit aldolase -17% and GAPDH counter 2%.
For O=c1cnnc(N/N=C/C2CC=CCC2)[nH]1 (stereo not given) the results were Tb PYK inh -4%, RE007 growth inh 3%, Cycloheximide cs -4, LmPK inhibitor -3%, Giardia FBPA inh-1 20µM*, Shiga toxin inh -14, Giardia growth inconclusive, Mammal cell tox 17%, Giardia FBPA inh-2 5%, Rabbit aldolase 13% and GAPDH counter 5%.
Screening Cc1ccc(C2/C(=C(/O)c3ccc(Br)cc3)C(=O)C(=O)N2Cc2ccco2)o1 (stereo not given) returned Tb PYK inh -5%, RE007 growth inh -15%, Cycloheximide cs 8, LmPK inhibitor 13%, Giardia FBPA inh-1 20µM*, Shiga toxin inh 11, Giardia growth inconclusive, Mammal cell tox 13%, Giardia FBPA inh-2 -11%, Rabbit aldolase -16% and GAPDH counter -12%.
Screening O=C(COc1ccccc1)NCCSCc1ccco1 returned Tb PYK inh -1%, RE007 growth inh -7%, Cycloheximide cs 12, LmPK inhibitor 1%, Giardia FBPA inh-1 3% and Shiga toxin inh 13.
COC(=O)c1sc2nc(C)cc(C)c2c1N was read as Tb PYK inh -4%, RE007 growth inh -5%, Cycloheximide cs 9, LmPK inhibitor -5%, Giardia FBPA inh-1 -14% and Shiga toxin inh 31.
`O=P(O)(O)OP(=O)(O)O` gave Tb PYK inh 0%.
Screening CCOc1ccc(C(=O)NCC(=O)N2CCCCCCC2)cc1 returned Tb PYK inh 0% and RE007 growth inh -19%.
COc1ccc(CCCC(=O)N/N=C/c2ccccc2OC)cc1 was read as Tb PYK inh -6%, RE007 growth inh 3%, Cycloheximide cs 12, LmPK inhibitor 8%, Giardia FBPA inh-1 16µM*, Shiga toxin inh 2, Giardia growth -12%[10.4 µM], Mammal cell tox -12%, Giardia FBPA inh-2 inconclusive, Rabbit aldolase 40µM* and GAPDH counter 25µM*.
`COc1cccc(CCc2nnc(CCC(=O)N3CCN(Cc4ccccn4)CC3)o2)c1` gave Tb PYK inh 10%, RE007 growth inh 6%, Cycloheximide cs -2, LmPK inhibitor -1%, Giardia FBPA inh-1 5.6µM*, Shiga toxin inh 4, Giardia growth -1%[38.3 µM], Mammal cell tox -7%, Giardia FBPA inh-2 -6%, Rabbit aldolase 4% and GAPDH counter 2%.
For COc1ccc(OC)c(NC(=O)C2C3CCC(C3=C(C)C)C2C(=O)O)c1 (stereo not given) the results were Tb PYK inh 8%, RE007 growth inh -10%, Cycloheximide cs -2, LmPK inhibitor 1%, Giardia FBPA inh-1 3.5µM*, Shiga toxin inh 10, Giardia growth -8%[38.3 µM], Mammal cell tox -6%, Giardia FBPA inh-2 inconclusive, Rabbit aldolase inconclusive and GAPDH counter inconclusive.
O=C(CN1CCN(S(=O)(=O)c2ccc(Cl)cc2)CC1)c1ccc(O)c(O)c1 was read as Tb PYK inh -23%, RE007 growth inh 0%, Cycloheximide cs 1, LmPK inhibitor -1% and Shiga toxin inh 2.
For Cc1cc(C)n(NC(=S)NC2CCCC2)c(=O)c1C#N the results were Tb PYK inh 2%, RE007 growth inh 1%, Cycloheximide cs 2, LmPK inhibitor 0%, Giardia FBPA inh-1 18µM*, Shiga toxin inh -3, Giardia growth 5%, Mammal cell tox 9%, Giardia FBPA inh-2 0%, Rabbit aldolase 15% and GAPDH counter 2%.
